NPC1 promoter act = qHTS Assay for NPC1 Promoter Activators; 320,000 compounds, 2.4% hits; Potency, µM (series often up to 9.22 µM), for inactives: at the top dose activation, usual class: activators; Huh7 NPC1 promoter luciferase reporter, 24 h; note: % of control where 0% means no effect; nearly all actives have a fitted effect of over 60% in size
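Cells: Huh7 expressing luciferase under the NPC1 promoter, 1500/well. Seeded 2 h, compound added, incubated 24 h at 37 °C. Luciferase reagent, 10 min ambient, then luminescence.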
SMN2 splice enh = qHTS Assay for Enhancers of SMN2 Splice Variant Expression; HEK293 SMN2-luciferase splicing reporter, luminescence, 30-36 h; Potency, µM (highest dose often 46.1 µM), without a hit: at the highest dose activity change, positive = activation, usual class: activators; 210,000 compounds, 2.8% hits; AID 1458, 2008; note: % of control where 0% means no effect; nearly all actives have a fitted effect of over 55% in size
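HEK293 cells carry an SMN2 minigene-luciferase reporter in which exon 7 inclusion puts luciferase in frame. Cells were seeded at 2000 cells/well, attached for 10-12 hours, then exposed to compounds for 30-36 hours at 37C before ONE-Glo luminescence.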
ELG1 genotoxic = qHTS screen for small molecules that induce genotoxicity in human embryonic kidney (HEK293T) cells expressing luciferase-tagged ELG1; HEK293T ELG1-luciferase reporter, luminescence, 16 h; Potency, µM (highest dose often 46 µM), for the others: top-dose activity change, positive = activation, hits mostly activators; 330,000 compounds, 1.3% hits; AID 504466, 2011; note: % of control where 0% means no effect; nearly all actives have a fitted effect of over 60% in size
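DMSO vehicle served as control against compound-treated ELG1-luciferase HEK293T cells; exposure lasted 16 hr at 37 °C and 5% CO2, followed by ONE-Glo luminescence detection after 30 min.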
Luc counter = Counterscreen for Luciferase (Kinase-Glo TM) Inhibition. Luciferin 4-monooxygenase (Photuris pensylvanica), Q27757. Kinase-Glo luciferase, ATP luminescence, 8 min. Potency, µM (doses to about 38.3 µM), without a hit: at the highest dose activity change, negative = inhibition, most hits filed as inhibitors. 200,000 compounds, 0.28% hits. AID 1379, 2008; note: % is set by controls: 0 for no effect and ±100 for the full control effect; nearly all actives have a fitted effect of over 60% in size
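Recombinant Kinase-Glo luciferase, 10 uM ATP (linear range), luciferin; imidazole pH 7.2 / KCl / MgCl2 / Tween / BSA buffer; 8 min RT; luminescence.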
Rab9 promoter act = qHTS Assay for Rab9 Promoter Activators; Huh7 Rab9 promoter-luciferase reporter, luminescence, 24 h; 320,000 compounds, 2.8% hits; Potency, µM (series often up to 9.22 µM), inactives show at the top dose activation, negative = inhibition, usual class: activators; note: % of control where 0% means no effect; nearly all actives have a fitted effect of over 60% in size
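Steps: seed 1500 Huh7 Rab9-luc cells per well, rest 2 h at 37 °C; add compound in DMSO; incubate 24 h; add luciferase reagent, 10 min ambient; read luminescence.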
FLuc counter = qHTS profiling assay for firefly luciferase inhibitor/activator using purifed enzyme and Km concentrations of substrates (counterscreen for miR-21 project) | Potency, µM (doses to about 57.5 µM), for inactives: top-dose activity change, negative = inhibition, usual class: inhibitors | purified FLuc, Km substrates, luminescence inhibition | 360,000 compounds, 6.9% hits | AID 588342, 2011 | Luciferin 4-monooxygenase (Photinus pyralis), P08659;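 note: plate controls were vehicle for no effect and reference inhibitor for full effect; nearly all actives have a fitted effect of over 55% in size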
Target sequence (P08659 whole entry, looked up): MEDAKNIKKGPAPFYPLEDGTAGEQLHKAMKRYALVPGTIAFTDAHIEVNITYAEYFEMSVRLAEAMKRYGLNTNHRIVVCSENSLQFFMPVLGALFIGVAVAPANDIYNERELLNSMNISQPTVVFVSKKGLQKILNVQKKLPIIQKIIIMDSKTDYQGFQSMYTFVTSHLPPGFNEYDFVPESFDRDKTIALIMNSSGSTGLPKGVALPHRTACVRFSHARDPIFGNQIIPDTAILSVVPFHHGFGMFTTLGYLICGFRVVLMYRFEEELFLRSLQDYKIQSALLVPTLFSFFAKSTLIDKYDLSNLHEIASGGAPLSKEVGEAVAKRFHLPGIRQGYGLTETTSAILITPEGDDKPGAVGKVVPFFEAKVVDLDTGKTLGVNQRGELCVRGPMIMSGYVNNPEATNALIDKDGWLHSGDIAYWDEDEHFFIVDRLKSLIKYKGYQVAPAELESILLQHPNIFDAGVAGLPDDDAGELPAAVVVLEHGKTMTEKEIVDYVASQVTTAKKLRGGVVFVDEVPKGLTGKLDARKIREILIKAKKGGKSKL
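Biochemical qHTS of compounds, final roughly 60 µM downward over six points, against 10 nM purified firefly luciferase using Km concentrations of substrates (10 uM D-luciferin, 10 uM ATP) in Tris acetate pH 7.5 buffer; luminescence output.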
The depositor's hits bear a star; ? = inconclusive; nt = not tested or not shown; [ ] = remark or other dose. Most compounds without a hit are left out; they make up all but 7.5% or so of the library. Calls come from the whole dose curve; as a rule, active = well fitted curve in the direction sought with a large enough effect; inconclusive = small, poorly fitted or top-dose-only effect, or another doubt; inactive = no such curve, though single readings can be large; an effect the other way counts as inactive or inconclusive. Potency is the fitted concentration of half-maximal effect.

SMILES	NPC1 promoter act	SMN2 splice enh	ELG1 genotoxic	Luc counter	Rab9 promoter act	FLuc counter
O=C(/C=C/c1ccc(-c2ccccc2)o1)c1ccccc1	?	nt	?	-18.0%	25.6%	6.75µM*
CCOC(=O)Cc1c(C)nc2c(-c3ccccc3)c(-c3ccccc3)[nH]n2c1=O	2.2%	4.47µM*	-3.8%	3.4%	0.3%	-11.8%
CC(C)C[C@H](NC(=O)N1CCn2c1nc1ccccc12)C(=O)N[C@H](Cc1ccccc1)C(=O)O	1.5%	nt	5.7%	nt	-1.6%	5.1%
CCc1cc(=O)n2c([nH]c3ccccc32)c1C#N	-1.0%	-62.0%	15.1%	5.0%	-5.9%	19µM*
Cc1ccc(CN2CC(C(=O)Nc3cc(C)ccn3)CC2=O)cc1 (stereo unspecified)	0.0%	nt	16.4µM*	nt	-0.2%	12µM*
O=C(Cc1cc(=O)[nH][nH]1)N/N=C/C(Cl)=C/c1ccccc1	2.6%	?	-0.1%	3.0%	1.4%	23.9µM*
CCOC(=O)c1ccccc1NC(=O)/C=C/C(=O)O	-3.9%	2.3%[1.84 µM]	-1.1%	-1.4%	-0.7%	12.5%
COc1cc(OC)cc(OC(=O)C2CCN(C(=O)c3ccc(F)cc3)CC2)c1	0.3%	nt	13.8%	nt	-0.8%	1.3%
c1ccc(-c2nc3c4ccccc4ccn3c2CN2CCCCC2)cc1	-1.2%	nt	-3.5%	nt	12.5%	5.36µM*
Cc1ccc(/C=C/C(=O)Nc2ccccc2C(N)=O)cc1	2.82µM*	3.55µM*	?	-21.7%	1.41µM*	0.849µM*
COc1ccc(-c2cn3c(C)c(C(=O)Nc4cccc(NC(C)=O)c4)sc3n2)cc1	9.2%	-17.7%	2.2%	-1.0%	-3.2%	9.53µM*
COc1ccc(C(=O)O/N=C(/c2cccs2)C(C)(C)C)cc1	-1.6%	nt	-0.9%	nt	1.2%	-11.2%
COC(=O)c1ccccc1NC(=O)c1ccc2c(Cl)c3c(nc2c1)CCCC3	nt	-0.6%	nt	nt	nt	12µM*
CCCCS(=O)CC(O)CSc1nc(-c2ccc(OC)cc2)cc(-c2ccccc2)c1C#N (stereo unspecified)	nt	-0.2%	nt	nt	nt	-2.3%
Oc1cc(Br)ccc1C=Nc1ccc(N2CCCCC2)cc1	0.7%	nt	-6.1%	nt	25.7%	1.2µM*
CCOc1ccc(CCNC(=O)Cn2ncn3nc(-c4ccc(OC)cc4)cc3c2=O)cc1OCC	-0.6%	nt	5.8%[9.26 µM]	nt	7.2%	-9.2%
C=CCOC(=O)c1sc(NC(=O)c2ccco2)nc1C	?	?	20.6µM*	-20.2%	?	9.53µM*
Cc1cc2nc3ccc(=[N+](C)C)cc-3sc2cc1N	11.7%	nt	-2.4%	nt	13.9%	16.9µM*
CC(=O)Nc1ccc(C(=O)COC(=O)C2CC2C)c(F)c1 (stereo unspecified)	1.41µM*	nt	?	nt	1.41µM*	2.13µM*
COc1cccc(CNC(=O)Cn2c(=O)n3nc(-c4cccc(F)c4)nc3c3ccccc32)c1	nt	nt	nt	nt	nt	-1.3%
Fc1cc(F)c2ncc3c(-c4ccccc4)nn(-c4cccc(Cl)c4)c3c2c1	nt	1.0%	nt	nt	nt	-4.0%
COc1ccc(/C=N\NC(=O)C2CCCC2)cc1Br	-3.0%	nt	0.6%	nt	-1.5%	5.5%
Cc1ccc(NC(=O)/C=C\C(=O)N(c2ccc(C(C)C)cc2)C(C(=O)NCc2ccco2)c2ccc(F)cc2)cc1 (stereo unspecified)	nt	nt	nt	nt	nt	-1.9%
NC(=O)COC(=O)c1cc(=O)[nH]c2ccccc12	-2.6%	nt	-0.5%	nt	0.2%	0.7%
COCCCNC(=O)/C=C/c1ccc(Cl)cc1	17.3%	6.5%	12.3%	-5.5%	17.9%	?
SMILES	NPC1 promoter act	SMN2 splice enh	ELG1 genotoxic	Luc counter	Rab9 promoter act	FLuc counter
Cn1cccc1-c1nc2ccccc2[nH]1	?	nt	?	nt	30.0%	16.9µM*
CC(C)Cc1cc(C(=O)NCc2cccnc2)no1	9.8%	10.7%	22.4%	-4.4%	9.3%	-14.4%
Clc1cnc(N/N=C/c2cccs2)c(Cl)c1	2.24µM*	?	?	-8.1%	3.98µM*	9.53µM*
COc1cccc(-c2nnc(NC(=O)C3CCCCC3)o2)c1	0.9%	10.9%	?	-3.3%	-3.3%	1.0%
O=c1oc(-c2ccccc2)cc(Cl)c1Cl	-14.6%	nt	?	nt	7.3%	2.5%
CCOC(=O)C(NC(=O)Nc1ccc(C(N)=O)cc1)(c1ccccc1)C(F)(F)F (stereo unspecified)	-1.3%	32.1%	0.0%	2.0%	0.6%	2.6%
O=C(O)c1ccc(/C=N/NC(=O)c2ccc(F)cc2)cc1	-6.0%	nt	-1.6%	nt	1.5%	19µM*
O=C(NCCCNC(=O)c1ccccn1)c1cccc(F)c1	-7.0%	nt	3.5%	nt	4.3%	3.0%
COc1ccc(NC(=O)C(=O)NCC2CCCN2S(=O)(=O)c2cc(C)ccc2C)cc1 (stereo unspecified)	-32.5%	nt	-4.9%	nt	-30.1%	3.4%
CC(C)CN1CC2(CCN(C(=O)c3cnccn3)CC2)C1	nt	11.3%	nt	-1.2%	nt	nt
O=c1[nH]c(/C=C\c2cccc(F)c2)nc(O)c1[N+](=O)[O-]	-0.6%	nt	0.1%	nt	-3.1%	-11.4%
COc1cccc2sc(Nc3nc(-c4cc5ccccc5oc4=O)cs3)nc12	-26.5%	-8.2%	6.3%	-0.4%	-19.1%	?
CCOc1ccc(NS(=O)(=O)c2cc(NC(=O)c3ccc(C)cc3)ccc2Cl)cc1	-29.3%	-68.0%	-4.9%	7.0%	-26.7%	13.5µM*
CC(=O)c1ccc(NC(=O)Nc2ccc([N+](=O)[O-])cc2)cc1	?	12.6µM*	?	-0.8%	27.0%	-16.3%
Cn1c(C(=O)NCc2cccc(Cl)c2)cc2oc3ccccc3c21	nt	?	nt	nt	nt	-0.8%
CCc1ccc(C(=O)COC(=O)c2ccc(-c3nnc(-c4ccccc4)o3)cc2)cc1	0.891µM*	7.94µM*	?	-2.0%	0.562µM*	-3.8%
Cc1ccccc1C(=O)Nc1ccccc1-c1nc(-c2ccccc2)no1	nt	nt	nt	nt	nt	-5.6%
O=C(CNC(=O)c1ccc(Br)cc1)c1ccccc1	2.82µM*	nt	?	nt	2µM*	4.78µM*
O=C(C[C@H]1C/C=C\CC[C@@H](Cc2ccc(F)cc2)C(=O)OC[C@H]2CCCN2C1=O)NCCO	nt	nt	-1.5%	nt	nt	nt
CCC(=O)NCCc1nc2cc(NC(=O)c3ccc(F)cc3)ccc2n1C	1.26µM*	nt	7.3µM*	nt	2.82µM*	16.9µM*
O=C(O)/C=C/C(=O)Nc1ccccc1C(=O)OCC(=O)c1ccc2c(c1)OCCO2	1.9%	-0.9%	12.4%	?	15.5%	0.19µM*
COc1ccc(C(=O)COc2ccccc2C(=O)Nc2ccccc2)cc1	-1.0%	-4.5%	-12.9%	-5.4%	-5.4%	-12.8%
COc1cccc(COc2ccc3c(C)cc(=O)oc3c2)c1	2.24µM*	nt	7.3µM*	nt	2.82µM*	3.01µM*

Source: PubChem BioAssay (National Center for Advancing Translational Sciences (NCATS))
